Counter-ions that a name gives are not always drawn. ± gives the standard deviation of the averaged measurements.
Columns and labels:
Assay in all cases: growth (OD600 after 10 h); higher = more growth (less inhibition)
[1] = system: E. coli TESEC Alr+ wild-type control; details: compound 0.1 mM; raw OD600 reference: median of DMSO wells 0.241, cell-free background 0.041
Experimental: (§1)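 TESEC Mtb Alr E. coli, or the Alr+ wild-type control, in 384-well plates with Prestwick library compounds at 0.1 mM and 1% DMSO, across arabinose induction levels of 1E3 to 1E7 nM. Growth is read as OD600 after 10 h at 37 °C in triplicate biological replicates.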

E. coli TESEC Mtb Alr [2] = details: compound 0.1 mM
Experimental: as §1

E. coli TESEC Mtb Asd = details: compound 0.1 mM
Experimental: (§2)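 TESEC E. coli strains in which the native enzyme is deleted and replaced by arabinose-inducible Mtb Asd, DapB, CysH or TrpD, each grown in its selective medium. Strains were screened against the Prestwick library at 0.1 mM and 1% DMSO in 384-well format at low and high arabinose induction. Growth is read as OD600 after 10 h in triplicate.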

E. coli TESEC Mtb DapB = details: compound 0.1 mM
Experimental: as §2

E. coli TESEC Mtb Alr [3] = details: compound 0.1 mM; remark: listed apart in the source
Experimental: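 TESEC Mtb Alr E. coli (ΔaraC ΔtolC ΔentC Δalr ΔdadX, arabinose-inducible Mtb Alr) or the Alr+ wild-type control strain, grown in defined M9-fructose medium without D-alanine in 96-well plates with Prestwick library compounds at 0.1 mM and 1% DMSO. Low Alr induction is 0.1 µM arabinose and high induction is 10 mM arabinose.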

[4] = arabinose 1000 nM, raw OD600 reference: median of DMSO wells 0.294, cell-free background 0.041
[5] = arabinose 10000 nM, raw OD600 reference: median of DMSO wells 0.264, cell-free background 0.041
[6] = arabinose 100000 nM, raw OD600 reference: median of DMSO wells 0.201, cell-free background 0.041
[7] = arabinose 1000000 nM, raw OD600 reference: median of DMSO wells 0.193, cell-free background 0.041
[8] = arabinose 10000000 nM, raw OD600 reference: median of DMSO wells 0.146, cell-free background 0.041
[9] = arabinose induction (level): High, raw OD600 reference: median of DMSO wells 0.331, cell-free background 0.041
[10] = arabinose induction (level): Low, raw OD600 reference: median of DMSO wells 0.417, cell-free background 0.041
[11] = arabinose induction (level): High, raw OD600 reference: median of DMSO wells […], cell-free background 0.041
[12] = arabinose induction (level): Low, raw OD600 reference: median of DMSO wells 0.227, cell-free background 0.041
[13] = arabinose 100 nM, raw OD600 reference: median of DMSO wells 0.413, cell-free background 0.052
[14] = arabinose 10000000 nM, raw OD600 reference: median of DMSO wells […], cell-free background 0.052

Compound	growth [1]	growth (E. coli TESEC Mtb Alr [2]; [4])	growth (E. coli TESEC Mtb Alr [2]; [5])	growth (E. coli TESEC Mtb Alr [2]; [6])	growth (E. coli TESEC Mtb Alr [2]; [7])	growth (E. coli TESEC Mtb Alr [2]; [8])	growth (E. coli TESEC Mtb Asd; [9])	growth (E. coli TESEC Mtb Asd; [10])	growth (E. coli TESEC Mtb DapB; [11])	growth (E. coli TESEC Mtb DapB; [12])	growth (E. coli TESEC Mtb Alr [3]; [13])	growth (E. coli TESEC Mtb Alr [3]; [14])
CC(NCCc1ccc(O)cc1)C(O)c1ccc(O)cc1 (centres undefined) [Ritodrine hydrochloride]	0.234 ± 0.0026	0.313 ± 0.011	0.2537 ± 0.0014	0.21 ± 0.032	0.176 ± 0.0022	0.144 ± 0.0063	0.251 ± 0.027	0.348 ± 0.055	0.179 ± 0.0043	0.185 ± 0.01	0.408 ± 0.0081	0.36 ± 0.019
CC1(C)O[C@@H]2C[C@H]3[C@@H]4C[C@H](F)C5=CC(=O)C=C[C@]5(C)[C@@]4(F)[C@@H](O)C[C@]3(C)[C@]2(C(=O)CO)O1 [Fluocinolone acetonide]	0.174 ± 0.0075	0.262 ± 0.01	0.263 ± 0.0058	0.153 ± 0.0083	0.146 ± 0.0019	0.144 ± 0.0033	0.198 ± 0.02	0.401 ± 0.017	0.188 ± 0.019	0.239 ± 0.039	0.409 ± 0.0053	0.274 ± 0.0057
CN(C)CCC=C1c2ccccc2CCc2ccccc21 [Amitryptiline hydrochloride]	0.1735 ± 0.0011	0.218 ± 0.0042	0.247 ± 0.0093	0.195 ± 0.012	0.08457 ± 0.00076	0.152 ± 0.0021	0.146 ± 0.0079	0.273 ± 0.011	0.195 ± 0.019	0.232 ± 0.047	0.403 ± 0.015	0.182 ± 0.031
Cc1cccc(C)c1OCC(C)N (centres undefined) [Mexiletine hydrochloride]	0.225 ± 0.0049	0.276 ± 0.0054	0.262 ± 0.0058	0.223 ± 0.038	0.171 ± 0.0031	0.143 ± 0.0056	0.348 ± 0.076	0.397 ± 0.033	0.2 ± 0.013	0.288 ± 0.071	0.4 ± 0.015	0.352 ± 0.015
CO[C@@]1(NC(=O)C(C(=O)O)c2ccc(O)cc2)C(=O)N2C(C(=O)O)=C(CSc3nnnn3C)CO[C@@H]21 (some centres undefined) [Moxalactam disodium salt]	0.03947 ± 0.00038	0.0445 ± 0.0063	0.0401 ± 0.00064	0.039 ± 0.0013	0.03987 ± 0.00015	0.0393 ± 0.00046	0.0546 ± 0.0041	0.0559 ± 0.007	0.0504 ± 0.0038	0.0472 ± 0.001	0.0472 ± 0.00072	0.056 ± 0.0067
CN(C)CCCSC(=N)N [Dimaprit dihydrochloride]	0.2627 ± 0.0019	0.308 ± 0.011	0.267 ± 0.0039	0.205 ± 0.014	0.201 ± 0.015	0.131 ± 0.0034	0.255 ± 0.035	0.409 ± 0.093	0.196 ± 0.006	0.199 ± 0.016	0.406 ± 0.015	0.349 ± 0.019
O=P(O)(O)C(O)(Cc1cccnc1)P(=O)(O)O [Risedronic acid monohydrate]	0.247 ± 0.0087	0.2984 ± 0.0028	0.265 ± 0.0074	0.191 ± 0.0063	0.196 ± 0.0097	0.156 ± 0.0062	0.278 ± 0.053	0.376 ± 0.05	0.192 ± 0.014	0.26 ± 0.052	0.426 ± 0.015	0.277 ± 0.011
CC1(C)O[C@@H]2C[C@H]3[C@@H]4CCC5=CC(=O)CC[C@]5(C)[C@@]4(F)[C@@H](O)C[C@]3(C)[C@]2(C(=O)CCl)O1 [Halcinonide]	0.215 ± 0.022	0.283 ± 0.011	0.2593 ± 0.0019	0.181 ± 0.027	0.123 ± 0.0028	0.152 ± 0.014	0.258 ± 0.052	0.36 ± 0.049	0.188 ± 0.003	0.22 ± 0.0073	0.413 ± 0.021	0.256 ± 0.019
CCCOc1ccccc1-c1nc2[nH]nnc2c(=O)[nH]1 [Zaprinast]	0.205 ± 0.0049	0.229 ± 0.0072	0.257 ± 0.0057	0.162 ± 0.016	0.173 ± 0.0024	0.138 ± 0.0042	0.268 ± 0.029	0.313 ± 0.046	0.191 ± 0.0075	0.199 ± 0.024	0.396 ± 0.0084	0.289 ± 0.0088
CN(C)CCN(Cc1cccs1)c1ccccn1 [Methapyrilene hydrochloride]	0.216 ± 0.0071	0.281 ± 0.012	0.252 ± 0.007	0.224 ± 0.024	0.165 ± 0.0065	0.143 ± 0.0051	0.257 ± 0.024	0.41 ± 0.059	0.175 ± 0.0071	0.193 ± 0.0062	0.402 ± 0.011	0.332 ± 0.011
COC(=O)Nc1nc2ccc(SC(C)C)cc2[nH]1 [Methiazole]	0.244 ± 0.0029	0.278 ± 0.0056	0.271 ± 0.0072	0.195 ± 0.013	0.219 ± 0.0056	0.151 ± 0.0024	0.365 ± 0.093	0.33 ± 0.048	0.204 ± 0.019	0.235 ± 0.035	0.427 ± 0.0091	0.37 ± 0.025
CC1COc2c(N3CCN(C)CC3)c(F)cc3c(=O)c(C(=O)O)cn1c23 (centres undefined) [Ofloxacin]	0.04363 ± 5.8e-05	0.0426 ± 0.00057	0.03877 ± 0.00015	0.0435 ± 0.0001	0.03957 ± 0.00029	0.044 ± 0.0001	0.0587 ± 0.0023	0.0597 ± 0.0025	0.0501 ± 0.0018	0.05347 ± 0.00015	0.0542 ± 0.0012	0.05103 ± 0.00031
COc1ccc(OC)c(C(O)CNC(=O)CN)c1 (centres undefined) [Midodrine hydrochloride]	0.243 ± 0.0087	0.291 ± 0.0075	0.281 ± 0.0091	0.204 ± 0.02	0.186 ± 0.0048	0.141 ± 0.0067	0.4 ± 0.017	0.505 ± 0.02	0.188 ± 0.0075	0.25 ± 0.046	0.424 ± 0.0079	0.341 ± 0.008
CC1(C)S[C@@H]2[C@H](NC(=O)[C@H](N)c3ccc(O)cc3)C(=O)N2[C@H]1C(=O)O [Amoxicillin]	0.242 ± 0.006	0.297 ± 0.0057	0.251 ± 0.0052	0.211 ± 0.033	0.186 ± 0.0034	0.14 ± 0.0024	0.358 ± 0.097	0.321 ± 0.037	0.217 ± 0.029	0.259 ± 0.046	0.422 ± 0.011	0.378 ± 0.0083
Cc1ccnc2c1NC(=O)c1cccnc1N2C1CC1 [Nevirapine]	0.233 ± 0.0085	0.29 ± 0.0079	0.254 ± 0.0046	0.212 ± 0.0063	0.203 ± 0.0086	0.14 ± 0.0044	0.399 ± 0.051	0.391 ± 0.053	0.209 ± 0.012	0.243 ± 0.0097	0.402 ± 0.014	0.343 ± 0.011
CCCCC(O)c1ccccc1 (centres undefined) [Fenipentol]	0.242 ± 0.0077	0.295 ± 0.005	0.253 ± 0.0059	0.233 ± 0.035	0.178 ± 0.0054	0.149 ± 0.0015	0.346 ± 0.079	0.357 ± 0.036	0.227 ± 0.013	0.227 ± 0.025	0.403 ± 0.0094	0.337 ± 0.017
COc1ccnc(C[S+]([O-])c2nc3cc(OC(F)F)ccc3[nH]2)c1OC (centres undefined) [Pantoprazole sodium]	0.168 ± 0.0022	0.218 ± 0.0049	0.28 ± 0.0076	0.18 ± 0.011	0.119 ± 0.0037	0.137 ± 0.0065	0.308 ± 0.1	0.296 ± 0.057	0.189 ± 0.0071	0.194 ± 0.018	0.399 ± 0.011	0.291 ± 0.022
